Laboratory results published in PubChem BioAssay AID624296 (National Center for Advancing Translational Sciences (NCATS), 2012).
Out of some 350,000 compounds screened, about 9,900 (2.8%) were called active. Not shown: some 15% with an inconclusive outcome. Calls come from the whole dose curve; as a rule, active = well fitted activation curve with a large enough effect; inconclusive = small, poorly fitted or top-dose-only effect; inactive = no such curve, though single readings can be large or run the other way. Shown is part of a subset that was picked to be rich in actives. Where a call stands in place of a potency, no number is given.

Assay: A quantitative high throughput screen for small molecules that induce DNA re-replication in MCF 10a normal breast cells. Note: nearly all actives have a fitted effect of over 50% in size.
Settings: MCF 10A DNA re-replication, Hoechst nuclear intensity, 48 h; series mostly up to 46.1 µM
Source text: H Molecular Libraries Probe Production Network [MLPCN]
NIH Chemical Genomics Center [NCGC]
Assay Provider: Melvin DePamphilis, NICHD, NIH
Eukaryotic cells normally restrict genome duplication to once per cell division. When this process is aberrant, DNA re-replication occurs when cells reinitiate DNA replication before the first round of replication is complete. DNA re-replication induces the DNA damage response, arrests cell proliferation, and triggers apoptosis. The cell cycle components cyclin A, Cdt-1, Cdc6 and geminin are critical regulators of this process and their misregulation results in DNA re-replication in normal and cancer cells. To identify compounds that induce re-replication in normal cells, an image-based assay was used to measure DNA content of nuclei, as detected by the fluorescent DNA binding dye, Hoechst. Cell nuclei were imaged by a fluorescence scanning plate imager and compounds that induce DNA re-replication were identified by the increase of nuclei with elevated fluorescence intensity
For screening, 250 cells in 5 uL/well were dispensed into black clear 1536-well plates (Aurora) using a solenoid-based dispenser. Following transfer of 23 nL compound or DMSO vehicle by a pin tool, the plates were incubated 48 hr at 37 C and 5% CO2. After addition of 1 uL/well Hoescht stain, the plates were incubated 40 min at 37 C, 5% CO2 and total intensity of fluorescent objects (nuclei) were enumerated by an Acumen Explorer Ex3 (TTP LabTech) fluorescence scanning plate imager (405 nm excitation, 500-530 nm emission).
Keywords: NIH Roadmap, MLPCN, MLI, MLSMR, qHTS, NCGC, DNA replication, cancer
Potency is the fitted concentration of half-maximal effect.

SMILES	Potency
CC(C)(C)Cc1nnc(NC(=O)c2cc(-c3ccccc3)nc3ccccc23)s1	inactive
CCOC(=O)c1c(-c2ccccc2)oc2ccc(OCC(=O)NN)cc12	inactive
COc1ccccc1N1CCN(C(=O)C2Cc3ccccc3CN2C(=O)c2ccco2)CC1 (configuration not stated)	inactive
COc1ccc(NC(C)=O)cc1NC(=O)CN1CCN(C2c3ccccc3-c3ccccc32)CC1	20.6 µM (active)
COc1ccccc1NS(=O)(=O)c1ccc(C)c(C(=O)NNC(=O)c2csc(N3CCOCC3)n2)c1	inactive
CN(C(=O)c1cccc(NC(=O)C2CCN(C(=O)OC(C)(C)C)CC2)c1)C1CCC1	inactive
COC(=O)c1c(NC(=O)CSc2nncs2)sc2c1CCCCC2	0.231 µM (active)
COc1ccc(Nc2oc(-c3ccccc3Cl)nc2C#N)cc1	2.59 µM (active)
CCN1C[C@@H]2[C@@H]3C(=O)N(C)C(=O)[C@@H]3[C@](C)(C1=O)N2C(=O)c1ccccc1	inactive
Cc1ccsc1C(=O)NNC(=O)COc1ccc(Br)cc1	inactive
C=CCSc1nc2ccccc2[nH]1	inactive
CCN(C(=O)CSc1nnnn1-c1ccc(OC)cc1)C1CCS(=O)(=O)C1 (configuration not stated)	inactive
CC(=O)NC1=NN(C(C)=O)C(C)(c2ccc(Cl)s2)S1 (configuration not stated)	8.2 µM (active)
N#Cc1c(-c2ccccc2)nc(SCc2ccc([N+](=O)[O-])cc2)[nH]c1=O	inactive
O=C(COC(=O)c1ccccc1)c1ccc2c(c1)OCCO2	inactive
Cc1ccc(S(=O)(=O)NCC(=O)NNC(=O)c2ccc(Br)cc2)cc1C	inactive
Cc1nnc(N/N=C/c2cccs2)[nH]c1=O	inactive
CC(=O)Nc1ccc(-c2cn3cccnc3n2)cc1	inactive
S=c1[nH]nc(CSCc2ccc(Cl)cc2Cl)n1-c1ccccc1	20.6 µM (active)
CNC[C@H]1Oc2c(NC(=O)C3CCCCC3)cccc2C(=O)N([C@H](C)CO)C[C@@H]1C	inactive
O=S(=O)(NCCOc1cccc2cccnc12)c1ccc(F)cc1	10.3 µM (active)

SMILES	Potency
CC(=O)Nc1ccc(S(=O)(=O)NC(C)C(=O)OCCOc2ccc(F)cc2)cc1 (configuration not stated)	inactive
Cc1cccc(N(CC(=O)N=Nc2c(O)[nH]c3ccccc23)S(C)(=O)=O)c1C	inactive
COCC(=O)Nc1ccc(Br)cc1	inactive
COc1ccc(CN(C)C(=O)c2cc(-c3ccc(C)cc3C)nc3ccccc23)c(OC)c1OC	23.1 µM (active)
Cc1oc2c(c1C(=O)N1CCOCC1)C(=O)c1ccccc1C2=O	16.4 µM (active)
Cc1cc(C(F)(F)F)nn1-c1nc(-c2ccco2)cc(C(F)(F)F)n1	inactive
CC(C)CCSc1ncnc2c1oc1nc3c(cc12)COC(C)(C)C3	5.8 µM (active)
COc1ccc(C2=NN(C(C)=O)C(c3ccccc3)C2)cc1 (configuration not stated)	inactive
CC(C)n1c(-c2cccs2)nc2ccccc21	inactive
Nc1ncnc2c1ncn2[C@@H]1O[C@H](CNCc2cccn2-c2nccs2)[C@@H](O)[C@H]1O	inactive
CCOC(=O)[C@H]1[C@H]2COc3ccc(C)cc3[C@@H]2N2C(=O)CN(Cc3ccc(F)cc3)C(=O)[C@@]12C	inactive
O=C(CCc1ccccc1Cl)Nc1ccc(S(=O)(=O)Nc2nccs2)cc1	inactive
O=C(N/N=C/c1ccc(O)c2ccccc12)c1cccnc1	inactive
O=C(Nc1cccc(S(=O)(=O)N2CCCCC2)c1)c1ccc2c(c1)OCO2	inactive
CC[C@]12c3[nH]c4cc(CCC(=O)N(C)C)ccc4c3CCN1C(=O)[C@@H](CC(=O)NCc1ccco1)C[C@@H]2C(=O)N1CCN(C(=O)c2ccco2)CC1	inactive
CCC(C)CCN1CCN=C1N(C)C (configuration not stated)	inactive
O=C1c2ccccc2C(=O)C1C(=O)C1CC1	inactive
O=C(O)C(=Cc1ccccc1[N+](=O)[O-])c1ccccc1	inactive
O=C(CN1C(=O)COc2ccccc21)Nc1ccc(F)cc1	20.6 µM (active)
COc1ccc(Sc2nc(-c3ccccc3)ncc2OC)cc1	inactive
N#Cc1c2c(c(-c3ccccc3)[nH]c1=O)CCCC2	inactive

SMILES	Potency
CCCCOC(=O)Cn1c(=N)n(CCN(CC)CC)c2ccccc21	inactive
CN(CC(=O)Nc1ccc(F)c(F)c1F)C(=O)C1CC(=O)N(C2CCCC2)C1 (configuration not stated)	inactive
COc1ccc(C(=O)COC(=O)CN2C(=O)C3CC=CCC3C2=O)c(OC)c1 (configuration not stated)	inactive
Cc1ccc(CNC(=O)COc2ccc(S(=O)(=O)NC(C)C)cc2)cc1	inactive
Nc1cc2c(cc1Br)-c1ccc(F)cc1C2=O	inactive
COc1ccc(Cc2nnc(N/N=C/c3ccccc3O)[nH]c2=O)cc1OC	10.3 µM (active)
Cc1ccc(SC(CC(=O)c2ccc(C(C)(C)C)cc2)C(=O)O)cc1 (configuration not stated)	7.31 µM (active)
Cc1cccc(CS(=O)(=O)c2ncc(Cl)c(C(=O)Nc3ccc(F)cc3)n2)c1	inactive
COc1cc(C(=O)NCC2(c3ccccc3)CCCC2)ccc1OC(C)C	inactive
CC(=O)Nc1ccc(S(=O)(=O)Nc2ccc(N3CCCCC3)cc2)cc1	inactive
O=C(COC(=O)Cc1ccc([N+](=O)[O-])cc1)NC1CCCCCC1	inactive
CCCCC[C@@H]1C=C(C(=O)O)[C@H](c2ccc(C#N)cc2)N1S(=O)(=O)c1ccc(C)cc1	inactive
Cc1csc(NC(=O)C2CCN(S(=O)(=O)c3ccccc3)CC2)n1	inactive
O=C(Nc1ccc2c(c1)OCO2)C1CC1(Cl)Cl (configuration not stated)	inactive
O=C(Cn1cnc2c(OCc3ccccc3)ncnc21)NCCCn1ccnc1	inactive
COC(=O)C1=C(C)NC(=S)NC1c1ccc(OCC(=O)N2CC(C)OC(C)C2)c(OC)c1 (configuration not stated)	inactive
Cc1cccc(-n2ncc(C#N)c2-n2cccc2)c1	inactive
COc1cc(OC)c(S(=O)(=O)Nc2ccccc2C(=O)O)cc1S(=O)(=O)Nc1ccccc1C(=O)O	inactive
COC(=O)c1cc(Oc2ccc(S(=O)(=O)N3CCOCC3)cc2[N+](=O)[O-])cc(C(=O)OC)c1	inactive
Cn1c2ccccc2c(=O)c2c(O)cccc21	inactive
